ELG1 DNA repair: qHTS screen for small molecules that inhibit ELG1-dependent DNA repair in human embryonic kidney (HEK293T) cells expressing luciferase-tagged ELG1; HEK293T ELG1-luciferase reporter, luminescence, 16 h; DNA damage induced by 5-fluorouridine; Potency, µM (doses to about 46.1 µM), for inactives: at the top dose activity change, negative = inhibition, actives largely listed as inhibitors; 2.3% of 330,000 active; further: on the % scale 0 is the no-effect control and ±100 the full control effect; nearly all actives have a fitted effect of over 55% in size
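Step one: seed 2,000 cells per well. Step two: pin-transfer compound or DMSO alongside 5-fluorouridine. Step three: incubate 16 hr, 37 °C, 5% CO2. Step four: add ONE-Glo, wait 30 min, read luminescence.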
SW480 rereplic: A quantitative high throughput screen for small molecules that induce DNA re-replication in SW480 colon adenocarcinoma cells | SW480 DNA re-replication, Hoechst DNA content imaging, 48 h | Potency, µM (series often up to 46.1 µM), for the others: at the top dose re-replication activation, usual class: activators | AID 624297, 2012 | 1.8% of 340,000 active; further: % of control where 0% means no effect; nearly all actives have a fitted effect of over 55% in size
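Image-based read-out: total Hoechst fluorescence of nuclei (405 nm excitation, 500-530 nm emission), with hits raising the fraction of high-intensity nuclei. SW480 colon cells incubated 48 hr with compounds at 37 C.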
A-T KAP1 phos: qHTS Assay for Identifying a Potential Treatment of Ataxia-Telangiectasia. F2112 A-T fibroblasts, KAP-1 phosphorylation AlphaLISA; neocarzinostatin DNA damage 30 min before lysis. Potency, µM (highest dose often 57.5 µM), for the others: at the highest dose activation, most hits filed as activators. 0.19% of 320,000 active; further: % of control where 0% means no effect; nearly all actives have a fitted effect of over 45% in size
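hTERT-immortalized A-T patient fibroblasts (F2112), 500 cells/well in OPTI-MEM, 1% FBS, got compounds for 60 min, then NCS for 30 min at 37C. Lysates were then assayed for phospho-KAP-1 by AlphaLISA (anti-pKAP1 donor, anti-KAP1 acceptor beads), 6 hr at 25C.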
p53 reactivator: qHTS assay for re-activators of p53 using a Luc reporter | H1299 p53-A138V BP100-luciferase reporter, luminescence, 24 h | Potency, µM (highest dose often 92.2 µM), for inactives: at the highest dose activity change, positive = activation, most hits filed as activators | 0.063% of 320,000 active | AID 504706, 2011; further: % of control where 0% means no effect; nearly all actives have a fitted effect of over 45% in size
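H1299 (p53-null), stable ts p53-A138V + BP100-Luc; 1000 cells/well, Opti-MEM/10% FBS; cpd 4 pt, 1:5; 24 h, 37 deg C, 5% CO2; detection reagent 10 min RT; luminescence.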
ELG1 genotoxic: qHTS screen for small molecules that induce genotoxicity in human embryonic kidney (HEK293T) cells expressing luciferase-tagged ELG1 | HEK293T ELG1-luciferase reporter, luminescence, 16 h | Potency, µM (series often up to 46 µM), inactives show top-dose activity change, positive = activation, actives largely listed as activators | 1.3% of 330,000 active | AID 504466, 2011; further: % of control where 0% means no effect; nearly all actives have a fitted effect of over 60% in size
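Reporter readout depends on ELG1 protein level, which increases with genetic stress. After 16 hr compound exposure at 37 °C, luciferase activity was quantified using ONE-Glo.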
MCF10A rerep: A quantitative high throughput screen for small molecules that induce DNA re-replication in MCF 10a normal breast cells. MCF 10A DNA re-replication, Hoechst nuclear intensity, 48 h. Potency, µM (top dose mostly 46.1 µM), without a hit: at the top dose activity, positive = re-replication, usual class: activators. 2.9% of 350,000 active. AID 624296, 2012; further: % of control where 0% means no effect; nearly all actives have a fitted effect of over 50% in size
The depositor's hits bear a star; [ ] = dose if it differs, or a comment. Compounds with a hit are over-represented: about 7.1% of the library has one in this group of screens. The call rests on the fitted dose curve; in most records, active means well fitted curve in the direction sought with a large enough effect; inconclusive means small, poorly fitted or top-dose-only effect, or another doubt; inactive means no such curve, though single readings can be large; an effect the other way counts as inactive or inconclusive. Potency means the concentration at half of the fitted maximal effect.

For COc1ccccc1N1CC(C(=O)OCC(=O)Nc2c(C)cccc2C)CC1=O (configuration not stated) the results were ELG1 DNA repair 14.4%, SW480 rereplic -3.9%, A-T KAP1 phos 0.2%, p53 reactivator 2.2%, ELG1 genotoxic 5.2% and MCF10A rerep 0.3%.
For Cc1oc(-c2ccccc2F)nc1CS(=O)(=O)CC(=O)NCc1ccccc1Cl the results were ELG1 DNA repair -1.3%, SW480 rereplic -6.8%, A-T KAP1 phos -3.2%, p53 reactivator 0.2%, ELG1 genotoxic -4.0% and MCF10A rerep 1.4%.
For CNc1c(NS(=O)(=O)c2ccc(F)c(Cl)c2)c(=O)oc2ccccc12 the results were ELG1 DNA repair -13.2%, SW480 rereplic 1.4%, A-T KAP1 phos -0.3%, p53 reactivator -6.7%, ELG1 genotoxic -5.6% and MCF10A rerep 2.8%.
O=C(NCCCOc1cccc(CN2CCCCC2)c1)c1ccc(Cl)c(Cl)c1 was read as ELG1 DNA repair -4.8%, SW480 rereplic 29.1µM*, A-T KAP1 phos 3.8%, p53 reactivator -3.9%, ELG1 genotoxic -2.9% and MCF10A rerep inconclusive.
`COc1cc(OC)c(OC)cc1/C=C/C(=O)c1ccc(NS(=O)(=O)c2ccc(C)cc2)cc1` gave ELG1 DNA repair 14.6µM*, SW480 rereplic inconclusive, A-T KAP1 phos 2.7%, p53 reactivator -2.5%, ELG1 genotoxic -4.5% and MCF10A rerep 5.8µM*.
Screening Cc1ccc(SC(C)C(=O)NC(N)=O)c(C)c1 (configuration not stated) returned ELG1 DNA repair -12.6%, SW480 rereplic -2.5%, A-T KAP1 phos -25.2%, p53 reactivator -0.6%, ELG1 genotoxic 1.7% and MCF10A rerep 0.581µM*.
CC(CNS(=O)(=O)c1ccccc1)(c1ccccc1)N1CCCCC1 (configuration not stated) was read as ELG1 DNA repair -13.1%, SW480 rereplic 2.59µM*, A-T KAP1 phos 2.5%, p53 reactivator -2.4%, ELG1 genotoxic -4.9% and MCF10A rerep -1.1%.
Screening Cc1ccc(NC(=O)CCNS(=O)(=O)c2ccc3[nH]c(=O)oc3c2)cc1F returned ELG1 DNA repair 14.8%, SW480 rereplic -18.7%, A-T KAP1 phos -7.1%, p53 reactivator -3.9%, ELG1 genotoxic -0.8%[9.26 µM] and MCF10A rerep -3.9%.
`CC1=CC(C)(C)N(S(=O)(=O)c2ccc(C)cc2)c2cc(C)ccc21` gave ELG1 DNA repair -0.8%, SW480 rereplic 7.31µM*, p53 reactivator 10.5%, ELG1 genotoxic inconclusive and MCF10A rerep inconclusive.
For COc1cccc(CN(C)C(=O)C23CC4CC(CC(C4)C2)C3)c1 the results were ELG1 DNA repair -18.0%, SW480 rereplic 3.2%, A-T KAP1 phos -0.2%, p53 reactivator 5.1%, ELG1 genotoxic -17.2% and MCF10A rerep 10.4%.
For O=C(Cn1[nH]c(=O)c2ccccc2c1=O)N1CCN(S(=O)(=O)c2ccc(Cl)cc2)CC1 the results were ELG1 DNA repair -6.8%, SW480 rereplic -2.3%, A-T KAP1 phos 7.6%, p53 reactivator -2.4%, ELG1 genotoxic -1.5% and MCF10A rerep 4.4%.
Screening Cc1nc2ccccn2c1-c1ccnn1S(=O)(=O)c1ccc(F)cc1 returned ELG1 DNA repair 18.3µM*, SW480 rereplic 3.2%, A-T KAP1 phos 1.4%, p53 reactivator -5.3%, ELG1 genotoxic -9.1% and MCF10A rerep 0.4%.
Screening CCOC(=O)C1CCCN(S(=O)(=O)c2ccc3c4c(cccc24)C(=O)N3CC)C1 (configuration not stated) returned ELG1 DNA repair -3.3%, SW480 rereplic 7.31µM*, A-T KAP1 phos 30.0%, p53 reactivator -9.5%, ELG1 genotoxic 15.3% and MCF10A rerep 15.0%.
Screening CCOc1ccc2c(c1)C(C)=CC(C)(C)N2S(=O)(=O)c1ccc(C)cc1 returned ELG1 DNA repair -0.7%, SW480 rereplic 13µM*, A-T KAP1 phos 4.8%, p53 reactivator 17.0%, ELG1 genotoxic 5.9% and MCF10A rerep 23.0%.
`Fc1ccccc1-c1nc(-c2ccccc2)no1` gave ELG1 DNA repair inconclusive, SW480 rereplic -5.7%, A-T KAP1 phos 6.2%, p53 reactivator inconclusive, ELG1 genotoxic inconclusive and MCF10A rerep 2.3%.
Screening CCN(CC)S(=O)(=O)c1ccc(-c2nnc3sc4cccc(C)c4n23)cc1 returned ELG1 DNA repair 23.1µM*, SW480 rereplic -0.3%, A-T KAP1 phos 4.1%, p53 reactivator -6.3%, ELG1 genotoxic -6.5% and MCF10A rerep 3.3%.
Screening Cc1ccc(C)c(C(=O)COC(=O)c2cc([N+](=O)[O-])ccc2N2CCOCC2)c1 returned ELG1 DNA repair -5.6%, SW480 rereplic 4.4%, A-T KAP1 phos 0.3%, p53 reactivator 5.9%, ELG1 genotoxic 0.9% and MCF10A rerep 0.4%.
Screening COCCn1c(N)c(N(Cc2ccccc2)C(=O)CSCC(=O)Nc2ccc(C)cc2)c(=O)[nH]c1=O returned ELG1 DNA repair 25.0%, SW480 rereplic -6.5%, A-T KAP1 phos 6.9%, p53 reactivator -1.1%, ELG1 genotoxic 1.6% and MCF10A rerep 3.7%.
CC1CN(S(=O)(=O)c2cc(C(=O)N(CCc3ccccc3)Cc3ccccc3)ccc2Cl)CC(C)O1 (configuration not stated) was read as ELG1 DNA repair 23.1µM*, SW480 rereplic -2.1%, A-T KAP1 phos 0.3%, p53 reactivator 4.4%, ELG1 genotoxic -10.7% and MCF10A rerep 8.5%.
CCc1ccc(CNCCNC(=O)c2ccco2)cc1 was read as SW480 rereplic inconclusive and MCF10A rerep 18.4µM*.
CCC(C)(Oc1ccc(C2(c3ccc(OC(C)(CC)C(=O)O)cc3)CCCCC2)cc1)C(=O)O (configuration not stated) was read as SW480 rereplic -6.6% and MCF10A rerep 0.3%.
CCc1ccc2nc(SCC(=O)N3CC(=O)Nc4ccccc43)c(C#N)cc2c1 was read as ELG1 DNA repair inconclusive, SW480 rereplic inconclusive, A-T KAP1 phos 0.6%, p53 reactivator 24.4%, ELG1 genotoxic 10.4% and MCF10A rerep 8.2µM*.
Screening O=C(O)c1ccc(S(=O)(=O)N[C@H](Cc2ccc(C(F)(F)F)cc2)C(=O)O)cc1 returned A-T KAP1 phos 13.4%.

High-throughput results as filed in PubChem.
